Each structure is given as a SMILES string. Inconclusive results are not listed. Active and inactive are the calls of the source. Unless noted, the call rests on the fitted dose curve; in most records, active means well fitted curve in the direction sought with a large enough effect in the repeat runs; inconclusive means weak or mixed curves; inactive means no such curve, though single readings can be large; an effect the other way counts as inactive or inconclusive.

Assay [1] can be described thus: qHTS assay to identify small molecule antagonists of the glucocorticoid receptor (GR) signaling pathway - cell viability counter screen (AID 720693). Further: nearly all actives have a fitted effect of over 55% in size. Further: potency means the concentration at half of the fitted maximal effect.
A short description of assay [2]: qHTS assay for identifying genotoxic compounds that show differential cytotoxicity against isogenic chicken DT40 cell lines with known DNA damage response pathways - wild type cell line (AID 743012). Further: nearly all actives have a fitted effect of over 60% in size. Further: potency means the concentration at half of the fitted maximal effect. The essentials: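 Parental DNA repair-proficient DT40 cells, 300 per well, were pre-incubated ~0.5 h at 37 C/5% CO2, pin-dosed with compounds in DMSO, then incubated 40 h. Viability was read as CellTiter-Glo luminescence after 30 min at room temperature.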

Assay [3] is described as follows: qHTS assay for identifying genotoxic compounds that show differential cytotoxicity against isogenic chicken DT40 cell lines with known DNA damage response pathways - Rev3 mutant cell line (AID 743014). Further: nearly all actives have a fitted effect of over 55% in size. Further: potency means the concentration at half of the fitted maximal effect.
The nature of assay [4]: qHTS assay for identifying genotoxic compounds that show differential cytotoxicity against isogenic chicken DT40 cell lines with known DNA damage response pathways - Rad54/Ku70 mutant cell line (AID 743015). Further: nearly all actives have a fitted effect of over 60% in size. Further: potency means the concentration at half of the fitted maximal effect.
Assay [5] in a line: qHTS assay to identify small molecule antagonists of the androgen receptor (AR) signaling pathway - cell viability counter screen (AID 743033; further: nearly all actives have a fitted effect of over 45% in size).
Assay [6] in a line: qHTS assay to identify small molecule antagonists of the androgen receptor (AR) signaling pathway using the MDA cell line - cell viability counter screen (AID 743041; further: nearly all actives have a fitted effect of over 45% in size). In a few lines: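 MDA-kb2 AR-luc human breast carcinoma cells (MMTV-luciferase, AR/GR responsive) were treated with compounds plus R1881 agonist for 16 h at 37 °C. Viability was read as CellTiter-Fluor fluorescence in the same wells as the reporter assay.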

Assay [7] is described as follows: qHTS assay to identify small molecule antagonists of the thyroid receptor (TR) signaling pathway - cell viability counter screen (AID 743064). Further: nearly all actives have a fitted effect of over 50% in size. Further: potency means the concentration at half of the fitted maximal effect. In a few lines: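 Counter screen for cytotoxicity: compound plus T3 (1 nM final) on GH3.TRE-Luc cells, 23.5 h at 37 °C, then fluorescence viability readout with CellTiter-Fluor.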
Assay [8] can be described thus: qHTS assay to identify small molecule antagonists of the thyroid receptor (TR) signaling pathway (AID 743065). Further: nearly all actives have a fitted effect of over 55% in size. Further: potency means the concentration at half of the fitted maximal effect. In a few lines:
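GH3.TRE-Luc rat pituitary cells carrying two TR response elements driving luciferase were plated for 4 h, given compound plus 1 nM T3 (final), and incubated 23.5 h at 37 C. ONE-Glo luminescence measured reporter inhibition; CellTiter-Fluor fluorescence tracked cytotoxicity.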

For assay [9], the system named is thyroid hormone receptor (rat, GH3 cells). The assay is described as follows: qHTS assay to identify small molecule agonists of the thyroid receptor (TR) signaling pathway (AID 743066; calls by dose curve; further: potency means the concentration at half of the fitted maximal effect).
In assay [10] the target is Estrogen receptor (Homo sapiens) (UniProt P03372). Put plainly: qHTS assay to identify small molecule antagonists of the estrogen receptor alpha (ER-alpha) signaling pathway (AID 743069; active means well fitted curve in the direction sought with a large enough effect in the signal ratio in the repeat runs, not every such curve was filed as active; the % refers to the signal ratio). The essentials: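 HEK293 cells stably carrying an ER-alpha-UAS-bla beta-lactamase reporter were pre-cultured overnight in 2% charcoal-stripped FBS medium. Test compounds in DMSO were added together with 17beta-estradiol for 18 hr at 37C. Read-out was fluorescence after 2 hr with LiveBLAzer B/G FRET substrate at room temperature.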

Assay [11] can be described thus: qHTS assay to identify small molecule antagonists of the estrogen receptor alpha (ER-alpha) signaling pathway - cell viability counter screen (AID 743074; calls by dose curve; further: nearly all actives have a fitted effect of over 45% in size).
Assay [12] addresses Estrogen receptor (Homo sapiens) (UniProt P03372). Put plainly: qHTS assay to identify small molecule agonists of the estrogen receptor alpha (ER-alpha) signaling pathway (AID 743075; calls by dose curve).
For assay [13] the target is unchanged. Put plainly: qHTS assay to identify small molecule agonists of the estrogen receptor alpha (ER-alpha) signaling pathway using the BG1 cell line (AID 743079). Further: nearly all actives have a fitted effect of over 20% in size.
Assay [14] is described as follows: qHTS assay to identify small molecule antagonists of the estrogen receptor alpha (ER-alpha) signaling pathway using the BG1 cell line - cell viability counter screen (AID 743081).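 Further: compound given together with 17beta-estradiol as the ER stimulus; series mostly up to about 70 µM; nearly all actives have a fitted effect of over 45% in size.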
The next assay has as its target Aromatase (Homo sapiens) (UniProt P11511). Put plainly: qHTS assay to identify aromatase inhibitors (AID 743083). Further: series mostly up to about 70 µM; nearly all actives have a fitted effect of over 55% in size.
Assay [15] can be described thus: qHTS assay to identify small molecule antagonists of the estrogen receptor alpha (ER-alpha) signaling pathway using the BG1 cell line (AID 743080; calls by dose curve;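 further: BG1 cells stimulated with 17beta-estradiol alongside compound; series mostly up to about 70 µM; nearly all actives have a fitted effect of over 25% in size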). The essentials: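 Readout is ONE-Glo luminescence, taken 30 min at room temperature after reagent addition, preceded by a CellTiter-Fluor viability read; BG1-Luc-4E2 cells had received compound and 17beta-estradiol for 21.5 h at 37 C.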

Sequence of Estrogen receptor (Homo sapiens) (P03372 whole entry, looked up): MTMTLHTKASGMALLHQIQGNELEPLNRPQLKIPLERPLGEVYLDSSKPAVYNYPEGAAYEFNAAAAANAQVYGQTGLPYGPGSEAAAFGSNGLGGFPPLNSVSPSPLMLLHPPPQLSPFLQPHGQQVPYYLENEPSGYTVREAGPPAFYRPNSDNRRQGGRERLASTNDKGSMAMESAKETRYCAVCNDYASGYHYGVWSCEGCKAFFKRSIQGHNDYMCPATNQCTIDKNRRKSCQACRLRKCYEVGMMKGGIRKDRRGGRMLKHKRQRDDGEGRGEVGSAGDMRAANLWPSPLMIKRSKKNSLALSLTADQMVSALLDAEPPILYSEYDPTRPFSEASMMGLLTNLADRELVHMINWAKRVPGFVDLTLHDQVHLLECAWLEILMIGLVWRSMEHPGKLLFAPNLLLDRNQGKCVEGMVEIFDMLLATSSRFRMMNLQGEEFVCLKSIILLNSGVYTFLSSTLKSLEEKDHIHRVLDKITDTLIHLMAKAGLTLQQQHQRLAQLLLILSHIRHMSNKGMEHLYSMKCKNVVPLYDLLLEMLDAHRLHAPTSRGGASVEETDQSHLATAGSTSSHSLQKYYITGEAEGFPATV
Sequence of Aromatase (Homo sapiens) (P11511 whole entry, looked up): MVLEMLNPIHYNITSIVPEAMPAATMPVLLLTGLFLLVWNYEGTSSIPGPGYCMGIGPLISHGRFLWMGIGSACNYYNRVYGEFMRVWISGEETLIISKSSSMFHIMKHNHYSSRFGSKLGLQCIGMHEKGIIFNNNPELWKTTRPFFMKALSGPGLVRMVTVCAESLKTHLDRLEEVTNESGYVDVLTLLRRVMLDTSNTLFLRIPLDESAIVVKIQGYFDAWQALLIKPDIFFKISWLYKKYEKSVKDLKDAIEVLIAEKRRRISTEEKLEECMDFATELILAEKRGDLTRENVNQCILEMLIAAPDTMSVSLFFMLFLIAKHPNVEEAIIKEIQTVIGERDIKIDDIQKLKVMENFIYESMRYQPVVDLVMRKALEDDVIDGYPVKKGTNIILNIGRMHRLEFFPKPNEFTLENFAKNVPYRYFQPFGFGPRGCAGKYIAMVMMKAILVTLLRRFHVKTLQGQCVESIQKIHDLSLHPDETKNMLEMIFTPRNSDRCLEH

On to `C[N+](C)(C)CC(O)CCl` (configuration not stated), for which the Potency result in [1], in [2], in [3], in assay [4], in assay [7] and in assay [8] was “inactive” each time. In addition, the Potency result in assay [9], in [10], in assay [11], in assay [12] and in assay [13] was “inactive” each time. The compound was called inactive (in assay [5]; in assay [6]; in assay [14]; with Aromatase (Homo sapiens)).

As for `CNCc1ccccc1`, the Potency result in assay [1], in [2], in assay [3], in [4], in assay [7] and in assay [8] was “inactive” in each case. Also, the Potency entry in assay [9] and in assay [11] was “inactive” throughout. In addition, the outcome (in assay [5]; in assay [6]; in assay [14]; with Aromatase (Homo sapiens)) was inactive.

For the compound `C=CCOc1c(Br)cc(C(C)(C)c2cc(Br)c(OCC=C)c(Br)c2)cc1Br`, the Potency result in assay [1], in [2], in assay [3], in assay [4], in assay [10] and in [11] was “inactive” each time. Further, the Potency entry in [12] and in assay [13] was “inactive” each time. Further, the compound was called inactive (in assay [5]; in assay [6]; in assay [15]; in assay [14]; with Aromatase (Homo sapiens)).

`Cc1nc2ccccc2c(=O)o1`: the Potency result in assay [1], in [2], in [3], in assay [4], in [8] and in assay [9] was “inactive” each time. The Potency result in assay [10], in [11], in [12] and in [13] was “inactive” in each case. For the same compound, the compound was called inactive (in assay [5]; in [6]; in [15]; in assay [14]; with Aromatase (Homo sapiens)).

Consider `Cc1cc(C)cc([N+](=O)[O-])c1`, for which the Potency result in [1], in [2], in [3], in [4], in [8] and in assay [9] was “inactive” each time. Besides, the Potency entry in [10], in assay [11], in [12] and in assay [13] was “inactive” in each case. The call (in assay [5]; in [6]; in assay [15]; in assay [14]; with Aromatase (Homo sapiens)) was inactive.

In the case of `COc1cc2c(Nc3ccc(Br)cc3F)ncnc2cc1OCC1CCN(C)CC1`, the Potency in [1] is 23.9 µM (active); in [2], 5.31 µM (active); in [3], 5.96 µM (active); in assay [4], 6.68 µM (active); in [7], 4.73 µM (active); in assay [8] it was 5.31 µM (active). Moreover, the compound was classed as inactive (in assay [5]; in [6]; with Aromatase (Homo sapiens)). In addition, the Potency entry in assay [10] and in assay [13] was “inactive” each time.

Consider `CN(C)CCOCCN(C)CCO`, for which the Potency entry in [1], in assay [2], in assay [3], in [4], in [8] and in assay [9] was “inactive” in each case. For the same compound, the Potency result in assay [10], in assay [11], in assay [12] and in assay [13] was “inactive” throughout. The result (in assay [5]; in assay [6]; in assay [15]; in assay [14]; with Aromatase (Homo sapiens)) was inactive.

For the compound `C[C@H](CCC(=O)NCC(=O)O)[C@H]1CC[C@H]2[C@@H]3[C@H](O)C[C@@H]4C[C@H](O)CC[C@]4(C)[C@H]3C[C@H](O)[C@]12C`, the Potency entry in assay [1], in assay [2], in assay [3], in assay [4], in [8] and in assay [11] was “inactive” throughout. Also, the call (in [5]; in assay [6]; in assay [14]; with Aromatase (Homo sapiens)) was inactive. In [9], the Potency is 74.8 µM (active).

In the case of `C/C=C(\C)C(=O)OCC/C=C\CC`, the Potency result in assay [1], in assay [2], in assay [3], in [4], in assay [9] and in [11] was “inactive” throughout. The compound was called inactive in assay [5], in assay [6] and in [14].

On to `NC(Cc1c[nH]c2ccccc12)C(=O)O` (configuration not stated), for which the Potency entry in assay [1], in assay [2], in assay [3], in assay [4], in assay [8] and in [9] was “inactive” throughout. The Potency result in assay [11] was “inactive”. Also, the result (in [5]; in assay [6]; in [14]; with Aromatase (Homo sapiens)) was inactive.

Turning to `C=COCCOCCOC=C`, the Potency entry in assay [1], in assay [2], in [3], in [4], in assay [7] and in assay [8] was “inactive” each time. The Potency result in assay [9] and in [11] was “inactive” throughout. The compound was called inactive (in assay [5]; in assay [6]; in assay [14]; in the assay with Aromatase (Homo sapiens)).

With `COC(=O)CCC(=O)O`, the Potency result in assay [1], in assay [2], in [3], in [4], in assay [8] and in assay [9] was “inactive” each time. Besides, the Potency entry in assay [10], in assay [11], in [12] and in assay [13] was “inactive” throughout. Further, the result (in assay [5]; in assay [6]; in assay [15]; in [14]; with Aromatase (Homo sapiens)) was inactive.

Take `CCNC(=O)NCCCOc1cccc(CN2CCCCC2)c1`: the Potency result in assay [1], in assay [2], in [3], in [4], in [7] and in [8] was “inactive” in each case. In addition, the Potency entry in assay [9], in [10], in assay [12] and in [13] was “inactive” throughout. The outcome (in assay [5]; in assay [6]; in assay [15]; in assay [14]; in the assay with Aromatase (Homo sapiens)) was inactive.

As for `O=C(COCCOCCOCC(=O)Nc1c(I)cc(I)c(C(=O)O)c1I)Nc1c(I)cc(I)c(C(=O)O)c1I`, the Potency result in assay [1], in assay [2], in [3], in [4], in assay [8] and in assay [9] was “inactive” in each case. Also, the Potency entry in assay [10], in [11], in assay [12] and in [13] was “inactive” in each case. The result (in [5]; in assay [6]; in assay [15]; in assay [14]; with Aromatase (Homo sapiens)) was inactive.

As for `CN(C)CCCNCCC#N`, the Potency result in assay [1], in assay [2], in [3], in assay [4], in assay [7] and in assay [8] was “inactive” throughout. The Potency entry in [9] and in assay [11] was “inactive” in each case. The compound was classed as inactive (in assay [5]; in [6]; in [14]; in the assay with Aromatase (Homo sapiens)).

Turning to `CCC1Nc2cc(Cl)c(S(N)(=O)=O)cc2S(=O)(=O)N1` (configuration not stated), the Potency entry in assay [1], in assay [2], in assay [3], in [4], in assay [7] and in assay [8] was “inactive” throughout. Besides, the Potency entry in assay [9] and in [11] was “inactive” in each case. For the same compound, the compound was classed as inactive (in assay [5]; in assay [6]; with Aromatase (Homo sapiens)).

In the case of `O=C1NC2NC(=O)NC2N1` (configuration not stated), the Potency entry in [1], in assay [2], in assay [3], in assay [4], in [7] and in assay [8] was “inactive” in each case. Further, the Potency result in assay [9] and in assay [11] was “inactive” in each case. Also, the compound was classed as inactive (in [5]; in assay [6]; in assay [14]; with Aromatase (Homo sapiens)).

Take `Cc1ccc2c(c1)c1c3n2CCNC3CCC1` (configuration not stated): the Potency result in assay [1] and in assay [11] was “inactive” each time. The Potency in [2] is 11.9 µM (active); in assay [3], 11.9 µM (active); in [4], 16.8 µM (active); in [8], 23.7 µM (active). The call (in assay [5]; in assay [6]; in [14]; in the assay with Aromatase (Homo sapiens)) was inactive.

`FC(F)(F)c1ccc(Cl)cc1Cl`: the Potency result in assay [1], in assay [2], in [3], in [4], in assay [8] and in assay [9] was “inactive” in each case. The Potency result in assay [11] was “inactive”. Also, the compound was called inactive (in assay [5]; in assay [6]; in assay [14]; with Aromatase (Homo sapiens)).

On to `NS(=O)(=O)c1ccccc1OC(F)(F)F`, for which the Potency entry in [1], in [2], in assay [3], in assay [4], in assay [7] and in [11] was “inactive” each time. Also, the compound was called inactive (in assay [5]; in [6]; in assay [14]; with Aromatase (Homo sapiens)).

Take `Cc1nc([N+](=O)[O-])cn1-c1ccc([N+](=O)[O-])cc1`: the Potency entry in assay [1], in [2], in assay [3], in assay [4], in [8] and in assay [9] was “inactive” throughout. Also, the Potency entry in [10], in assay [11], in assay [12] and in assay [13] was “inactive” throughout. In addition, the compound was called inactive (in [5]; in assay [6]; in [15]; in assay [14]; with Aromatase (Homo sapiens)).

For the compound `C=C(C)C(=O)OC1CC(C)CC(C)(C)C1` (configuration not stated), the Potency result in assay [1], in [2], in [3], in assay [4], in assay [7] and in assay [8] was “inactive” in each case. Moreover, the Potency result in [9] and in assay [11] was “inactive” in each case. Also, the compound was called inactive (in [5]; in [6]; in assay [14]; with Aromatase (Homo sapiens)).

The values above are taken from PubChem BioAssay (Tox21).
